Reference: PubChem BioAssay
Values joined by “and” are separate entries in the source; they are usually repeats but may differ in a detail not shown here. Equal values may be shown once. Active and inactive are the calls of the source. Rule as the data show it, unless noted: active = inhibition above about 33%; inactive = the rest.

Tests used:
[1] = target: Nuclear receptor coactivator 3 (Homo sapiens) (UniProt Q9Y6Q9); assay: SRC3 coactivator transcriptional activity inhibitors, confirmation, cell-based, luminescence, quadruplicate (AID 588792;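 active = mean inhibition over 43.08%, the solvent-only control mean plus 3 SD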;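 also: 0% = DMSO treated cells and 100% = gossypol at 36 µM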); conditions: HEK293 GAL4-SRC3 luciferase reporter, at 3.6 µM, stronger effect = higher value
[2] = test system: transactivating tegument protein VP16 (Human herpesvirus 1), Gal4-VP16 luciferase reporter; assay: VP16 transactivation inhibitors, counter-screen for SRC3 inhibitor project, cell-based, luminescence, high throughput (AID 588794; in the data active = inhibition above about 30%); conditions: mammalian cells, VP16-driven luciferase reporter luminescence; at 3.6 µM; stronger effect = higher value
[3] = target: Nuclear receptor coactivator 1 (Homo sapiens) (UniProt Q15788); assay: SRC1 coactivator transcriptional activity inhibitors, confirmation, cell-based, luminescence, quadruplicate (AID 588820;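 active = mean inhibition above 46.68%, the untreated control wells mean plus 3 SD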;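 also: 0% = DMSO wells and 100% = gossypol 36 µM treated wells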); conditions: HEK293 GAL4-SRC1 luciferase reporter, at 3.6 µM, stronger effect = higher value
[4] = VP16 transactivation inhibitors, counter-screen for SRC1 inhibitor project, cell-based, luminescence, high throughput (AID 588824; in the data active = inhibition above about 25%); conditions: cell-based VP16 transactivation luciferase luminescence; at 3.6 µM; stronger effect = higher value
[5] = StAR promoter reporter inhibitors, counter-screen for LRH-1 inverse agonist project, cell-based, luminescence, high throughput (AID 651611; in the data active = inhibition above about 28%); conditions: StAR promoter luciferase reporter counterscreen, at 3.6 µM, stronger effect = higher value
[6] = target: Nuclear receptor subfamily 5 group A member 2 (Homo sapiens) (UniProt O00482); assay: LRH-1 (NR5A2) inverse agonists, retest, confirmation, cell-based, luminescence (AID 651613; in the data active = inhibition above about 42%;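 also: HEK293T cells co-transfected with LRH-1 and StAR promoter luciferase reporter; 0% = vehicle wells and 100% = parental cells lacking receptor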); conditions: cell-based LRH-1 luciferase reporter, inverse agonism; at 3.6 µM; stronger effect = higher value
[7] = target: Steroidogenic factor 1 (Homo sapiens) (UniProt Q13285); assay: SF1 (NR5A1) inverse agonists, counter-screen for LRH-1 inverse agonist project, cell-based, luminescence, high throughput (AID 651614; in the data active = inhibition above about 44%;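 also: cells cotransfected with StAR promoter reporter and SF1 expression vector; 0% = vehicle on cells with receptor and 100% = vehicle on cells lacking receptor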); conditions: cell-based SF1 luciferase reporter, at 3.6 µM, stronger effect = higher value
[8] = VP16 transactivation reporter inhibitors, counter-screen for LRH-1 inverse agonist project, cell-based, luminescence, high throughput (AID 651615); conditions: Gal4-VP16 luciferase reporter cells, at 3.6 µM, stronger effect = higher value

Measured: inhibition

Chain of Nuclear receptor coactivator 3 (Homo sapiens) (Q9Y6Q9 whole entry, looked up, the tested form may be a part): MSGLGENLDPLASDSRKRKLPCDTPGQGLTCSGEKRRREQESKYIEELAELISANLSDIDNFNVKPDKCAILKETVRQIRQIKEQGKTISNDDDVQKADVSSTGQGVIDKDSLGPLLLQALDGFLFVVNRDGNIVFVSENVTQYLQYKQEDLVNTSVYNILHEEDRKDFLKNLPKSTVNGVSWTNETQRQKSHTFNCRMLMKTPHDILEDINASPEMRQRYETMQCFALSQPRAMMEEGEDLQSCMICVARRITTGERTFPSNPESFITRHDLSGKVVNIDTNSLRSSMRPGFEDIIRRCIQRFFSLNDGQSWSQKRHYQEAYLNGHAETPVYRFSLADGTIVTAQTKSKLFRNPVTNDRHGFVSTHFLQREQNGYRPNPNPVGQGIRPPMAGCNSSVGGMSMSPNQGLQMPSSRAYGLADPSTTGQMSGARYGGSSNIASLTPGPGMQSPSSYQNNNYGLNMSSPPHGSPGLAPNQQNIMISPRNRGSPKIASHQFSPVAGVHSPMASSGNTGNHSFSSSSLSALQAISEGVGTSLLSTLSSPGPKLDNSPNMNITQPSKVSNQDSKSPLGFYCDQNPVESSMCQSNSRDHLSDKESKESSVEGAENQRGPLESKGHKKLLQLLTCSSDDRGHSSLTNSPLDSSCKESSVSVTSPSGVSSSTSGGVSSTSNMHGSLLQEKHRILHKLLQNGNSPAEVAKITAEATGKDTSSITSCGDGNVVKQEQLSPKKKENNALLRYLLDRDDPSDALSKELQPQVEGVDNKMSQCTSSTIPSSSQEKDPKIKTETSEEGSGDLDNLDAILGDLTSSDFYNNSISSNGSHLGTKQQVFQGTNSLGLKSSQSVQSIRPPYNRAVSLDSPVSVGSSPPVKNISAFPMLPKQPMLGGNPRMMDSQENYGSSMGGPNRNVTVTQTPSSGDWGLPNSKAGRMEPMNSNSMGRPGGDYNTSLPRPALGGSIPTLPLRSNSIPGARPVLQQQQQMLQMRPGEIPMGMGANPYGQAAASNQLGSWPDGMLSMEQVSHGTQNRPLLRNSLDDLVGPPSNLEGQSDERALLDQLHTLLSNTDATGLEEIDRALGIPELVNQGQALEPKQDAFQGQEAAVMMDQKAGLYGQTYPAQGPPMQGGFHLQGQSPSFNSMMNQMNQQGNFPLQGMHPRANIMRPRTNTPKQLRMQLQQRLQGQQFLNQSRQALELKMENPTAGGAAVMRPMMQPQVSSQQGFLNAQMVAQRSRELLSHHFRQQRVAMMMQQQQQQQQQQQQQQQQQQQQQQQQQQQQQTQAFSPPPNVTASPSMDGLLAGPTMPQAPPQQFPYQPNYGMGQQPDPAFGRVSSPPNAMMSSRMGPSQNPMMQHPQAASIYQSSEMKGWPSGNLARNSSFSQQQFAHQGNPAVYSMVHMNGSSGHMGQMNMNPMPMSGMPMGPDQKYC
Chain of Steroidogenic factor 1 (Homo sapiens) (Q13285 whole entry, looked up, the tested form may be a part): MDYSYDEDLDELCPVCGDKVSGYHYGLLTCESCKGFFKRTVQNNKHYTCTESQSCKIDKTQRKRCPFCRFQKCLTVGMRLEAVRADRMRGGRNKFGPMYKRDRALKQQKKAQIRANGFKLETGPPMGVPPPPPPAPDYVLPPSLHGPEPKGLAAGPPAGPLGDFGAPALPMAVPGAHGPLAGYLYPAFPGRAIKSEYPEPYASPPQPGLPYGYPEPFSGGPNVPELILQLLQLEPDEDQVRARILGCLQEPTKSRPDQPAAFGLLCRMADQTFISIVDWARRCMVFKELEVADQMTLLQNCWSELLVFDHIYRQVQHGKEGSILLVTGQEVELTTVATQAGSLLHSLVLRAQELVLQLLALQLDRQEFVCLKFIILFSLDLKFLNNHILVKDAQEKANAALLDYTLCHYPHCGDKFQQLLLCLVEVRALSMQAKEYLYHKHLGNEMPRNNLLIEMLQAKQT
Chain of Nuclear receptor subfamily 5 group A member 2 (Homo sapiens) (O00482 whole entry, looked up): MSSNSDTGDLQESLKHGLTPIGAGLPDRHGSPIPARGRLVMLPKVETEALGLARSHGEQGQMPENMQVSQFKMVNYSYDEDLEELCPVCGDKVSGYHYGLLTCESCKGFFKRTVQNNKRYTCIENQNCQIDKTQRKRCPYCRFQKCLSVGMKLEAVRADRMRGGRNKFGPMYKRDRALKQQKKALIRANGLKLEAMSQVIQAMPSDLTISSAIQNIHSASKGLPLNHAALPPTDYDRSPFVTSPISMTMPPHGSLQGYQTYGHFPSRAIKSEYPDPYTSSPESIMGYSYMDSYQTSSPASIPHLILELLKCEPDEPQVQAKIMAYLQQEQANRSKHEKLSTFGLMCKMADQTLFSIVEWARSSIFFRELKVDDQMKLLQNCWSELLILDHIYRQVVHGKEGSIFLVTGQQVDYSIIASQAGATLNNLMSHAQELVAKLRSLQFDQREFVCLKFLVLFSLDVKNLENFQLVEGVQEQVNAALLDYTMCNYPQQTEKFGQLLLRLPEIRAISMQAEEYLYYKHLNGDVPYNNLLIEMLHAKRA
Chain of Nuclear receptor coactivator 1 (Homo sapiens) (Q15788 whole entry, looked up, the tested form may be a part): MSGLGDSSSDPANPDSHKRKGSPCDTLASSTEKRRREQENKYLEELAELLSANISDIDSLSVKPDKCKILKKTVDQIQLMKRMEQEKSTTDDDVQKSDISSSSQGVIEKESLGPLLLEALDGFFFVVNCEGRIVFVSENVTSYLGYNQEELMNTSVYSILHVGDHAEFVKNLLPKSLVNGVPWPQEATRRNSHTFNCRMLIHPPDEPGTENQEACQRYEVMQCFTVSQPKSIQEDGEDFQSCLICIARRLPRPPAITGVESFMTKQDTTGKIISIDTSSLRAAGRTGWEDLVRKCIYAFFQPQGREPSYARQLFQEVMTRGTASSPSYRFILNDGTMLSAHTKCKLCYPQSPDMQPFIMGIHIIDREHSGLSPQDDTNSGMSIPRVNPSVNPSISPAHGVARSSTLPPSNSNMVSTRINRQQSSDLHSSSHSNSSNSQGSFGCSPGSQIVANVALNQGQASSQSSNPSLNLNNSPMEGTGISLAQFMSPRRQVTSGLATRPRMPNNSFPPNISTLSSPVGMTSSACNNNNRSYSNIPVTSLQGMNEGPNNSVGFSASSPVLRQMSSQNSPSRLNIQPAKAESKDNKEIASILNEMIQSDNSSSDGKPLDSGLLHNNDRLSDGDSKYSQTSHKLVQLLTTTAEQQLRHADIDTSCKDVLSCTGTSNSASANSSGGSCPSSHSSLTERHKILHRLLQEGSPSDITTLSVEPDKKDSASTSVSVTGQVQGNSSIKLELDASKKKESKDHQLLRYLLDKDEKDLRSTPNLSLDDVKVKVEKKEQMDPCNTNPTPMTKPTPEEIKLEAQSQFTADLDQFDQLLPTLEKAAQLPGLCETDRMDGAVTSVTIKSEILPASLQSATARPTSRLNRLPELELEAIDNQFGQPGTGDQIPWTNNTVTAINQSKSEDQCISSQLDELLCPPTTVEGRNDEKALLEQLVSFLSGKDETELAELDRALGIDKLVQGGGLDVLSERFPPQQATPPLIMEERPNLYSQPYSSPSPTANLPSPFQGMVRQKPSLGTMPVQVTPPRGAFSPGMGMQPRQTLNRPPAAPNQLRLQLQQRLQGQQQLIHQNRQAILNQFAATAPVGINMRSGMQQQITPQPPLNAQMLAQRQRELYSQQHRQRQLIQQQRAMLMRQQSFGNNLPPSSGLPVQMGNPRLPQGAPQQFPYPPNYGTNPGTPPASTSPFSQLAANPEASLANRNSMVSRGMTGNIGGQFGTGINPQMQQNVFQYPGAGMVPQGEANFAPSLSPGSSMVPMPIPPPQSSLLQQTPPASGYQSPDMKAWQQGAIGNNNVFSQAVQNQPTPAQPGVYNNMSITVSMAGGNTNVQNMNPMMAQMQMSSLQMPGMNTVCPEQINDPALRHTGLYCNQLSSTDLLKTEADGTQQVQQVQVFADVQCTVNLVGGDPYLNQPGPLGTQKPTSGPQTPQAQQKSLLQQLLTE

CCC(C)N(CC(=O)Nc1cccc(C)c1C)C(=O)CCl (stereo not given)
active: [1] 80% | [2] 67% | [3] 52% | [4] 71% | [5] 69.2% | [6] 84.8% | [7] 78.8% | [8] 77.9%

Cn1cnc([N+](=O)[O-])c1Sc1nc(N)nc2c1ncn2C1OC(CO)C(O)C1O (stereo not given)
inactive: [2] 14.7% | [3] -6.11% | [4] 9.12% | [7] 24.3%
active: [1] 43.8% | [5] 56.1% | [6] 52% | [8] 45.1%

CCN1CCN(/C=N/c2nc3c(s2)CCCC3)CC1
inactive: [1] 19.2% | [2] -9.09% | [3] -62.9% | [4] -59.3% | [5] -69.4% | [6] -91.2% | [7] -86.7% | [8] -69.9%

CC(NC(=O)Nc1nnc(C(F)(F)F)s1)(C(F)(F)F)C(F)(F)F
active: [1] 52.9% | [2] 72% | [4] 79.1% | [5] 74.9% | [6] 99.7% | [7] 89.4% | [8] 93%
inactive: [3] 37.6%

c1ccc2cc3c(NCCN4CCOCC4)ccnc3cc2c1
active: [2] 44.7% | [4] 45.4% | [5] 35.6% | [6] 83.1% | [7] 55.6% | [8] 55.8%
inactive: [1] 22.8% | [3] 38.6%

CC(C)CC[n+]1ccccc1/C=C/c1ccc(N(C)C)cc1
active: [1] 60.5% | [2] 79.3% | [3] 54.6% | [4] 79.3% | [5] 64.3% | [6] 105% | [7] 90.4% | [8] 87.1%

Cc1c(P(=S)(c2ccccc2)c2ccccc2)[n+]2ccccc2n1C/C=C/c1ccccc1
active: [2] 36.9% | [4] 54.4% | [5] 44.7% | [6] 90.6% | [7] 51.4% | [8] 60.5%
inactive: [1] 20.6% | [3] 26%

CCCCCC[n+]1ccccc1/C=C/c1ccc(N(C)C)cc1
active: [1] 89.5% | [2] 88.2% | [3] 64% | [4] 86.2% | [5] 81.5% | [6] 110% | [7] 94.8% | [8] 94.7%

COc1ccccc1-[n+]1c(C)cc(/C=C2\Sc3ccccc3N2C)cc1C
active: [1] 81.9% | [2] 85.2% | [4] 79.1% | [5] 38.9% | [6] 104% | [7] 83.3% | [8] 91%
inactive: [3] 8.54%

CC(C)=CC(O)C/C(C)=C/COc1ccc2ccc(=O)oc2c1 (stereo not given)
active: [2] 38.5% | [4] 40.6%
inactive: [1] 17.4% | [3] 0.43% | [5] -4.64% | [6] 31.5% | [7] 29.2% | [8] -10.8%

O=C(NC(Nc1nc2ccc([N+](=O)[O-])cc2s1)(C(F)(F)F)C(F)(F)F)c1cccnc1
inactive: [3] 26.9%
active: [1] 62.8% | [2] 75.3% | [4] 75.3% | [5] 81.4% | [6] 104% | [7] 95.1% | [8] 88.7%

COC(=O)C12OCC34C(CC5C(C)=C(O)C(=O)CC5(C)C3C(O)C1O)OC(=O)C(OC(=O)C=C(C)C)C24 (stereo not given)
active: [1] 97.3% | [2] 96.7% | [3] 95.2% | [4] 96.3% | [5] 96.9% | [6] 110% | [7] 98.5% | [8] 97.6%

Cc1ccc(S(=O)(=O)Nc2ccccc2C(=O)Nc2nc(-c3ccc(F)cc3)cs2)cc1
active: [4] 37% | [5] 42.1% | [6] 82.7% | [7] 80.3% | [8] 72.4%
inactive: [1] 20.7% | [2] 27.8% | [3] 20.1%

COc1ccc(C(=O)Nc2nc3ccccc3s2)c(OC)c1
active: [1] 92.8% | [2] 91.5% | [3] 84.7% | [4] 87.5% | [5] 93.4% | [6] 93.9% | [7] 92.3% | [8] 90.2%

Cc1cccc(C(=O)Nc2sc3c(c2C(=O)O)CCCC3)c1
inactive: [1] 37.5% | [3] 25.5%
active: [2] 59.1% | [4] 58.2% | [5] 53.6% | [6] 85.8% | [7] 82.3% | [8] 68.9%

Cc1nc2cc(NCc3nc4ccccc4n3Cc3ccccc3)ccc2n1C
inactive: [1] -99.3% | [2] -51.2% | [3] -116% | [4] -72.9% | [5] -136% | [6] -185% | [7] -209% | [8] -111%

NC1=C(Cl)C(=O)c2ccc(S(N)(=O)=O)cc2C1=O
active: [1] 97.5% | [2] 93.7% | [3] 82% | [4] 92.8% | [5] 89.7% | [6] 106% | [7] 94% | [8] 95.8%

Nc1nc(N)c2c(ccc3c2ccn3Cc2cccc([N+](=O)[O-])c2)n1
active: [1] 76.1% | [2] 42.6% | [3] 71.1% | [4] 40.8% | [5] 72.6% | [6] 65.6% | [7] 67.4% | [8] 43.3%

CC(C)(C)N(Cc1ccc2c(c1)OCO2)C(=O)/C=C\S(=O)c1ccccc1 (stereo not given)
inactive: [3] 17.8%
active: [1] 45% | [2] 38.2% | [4] 38.1% | [5] 34.7% | [6] 56.4% | [7] 68.2% | [8] 61.6%

COc1ccc(CCNC(=O)c2nnn(-c3ccc4c(c3)OCCO4)c2N)cc1OC
inactive: [1] 31.7% | [2] 2.53% | [3] 13.1% | [4] -6.95% | [6] -26.3% | [7] 29% | [8] -16.9%
active: [5] 44.7%

CC1Cc2cc(-c3csc(NC(=O)Cc4cccs4)n3)ccc2N1S(C)(=O)=O (stereo not given)
active: [2] 42.5% | [4] 57.8% | [5] 47.4% | [6] 63.7% | [7] 62% | [8] 69.9%
inactive: [1] 14.4% | [3] -1.43%

COc1ccc(CCNc2ncnc3c2oc2ccccc23)cc1OC
inactive: [1] 15.8% | [3] 2.85%
active: [2] 34.9% | [4] 32.5% | [5] 34.5% | [6] 51.8% | [7] 58.1% | [8] 55.6%

Cc1ccc(-c2cn(-c3ccccc3)c3[n+]2CCCS3)cc1
inactive: [1] 1.67% | [2] 27.5% | [3] 9.91% | [4] 19.5% | [5] 24.4% and 12.1%
active: [6] 80.1% and 61.7% | [7] 61.2% and 59.6% | [8] 64.2% and 56.1%

CCCCCCCCCCn1c2c(c(=N)c3c1CCC3)CCC2
active: [1] 85.2% | [2] 89.5% | [3] 57.1% | [4] 89.7% | [5] 82.1% | [6] 108% | [7] 94.5% | [8] 95.2%

CCN1CCS/C1=C\C=C\C1=[N+](CC)CCS1
inactive: [1] 22.6% | [3] 4.06%
active: [2] 44.8% | [4] 50.1% | [5] 32.9% | [6] 77% | [7] 79% | [8] 69.2%

O=[N+]([O-])c1cc(CN2CCN(c3ccccc3)CC2)c(O)c2ncccc12
inactive: [3] 9.05%
active: [1] 48.3% | [2] 56.4% | [4] 50.8% | [5] 59.3% | [6] 90.1% | [7] 85.7% | [8] 73.4%

O=C(N/N=C/c1ccc[nH]1)c1ccc(COc2cccc3cccnc23)cc1
active: [1] 83% | [2] 71.8% | [4] 66.5% | [5] 86% | [6] 109% | [7] 96.3% | [8] 88.4%
inactive: [3] 0.58%

Cc1ccc(-n2c(-c3ccccc3)c[n+]3c2CCc2ccccc2-3)c(C)c1
active: [1] 61.7% | [2] 68.1% | [4] 69.4% | [5] 57.4% | [6] 107% | [7] 87.7% | [8] 91.7%
inactive: [3] 42.5%

CCCCCCn1c2c(c(=N)c3c1CCC3)CCC2
active: [1] 61.3% | [2] 76.9% | [3] 55.4% | [4] 76.4% | [5] 68.7% | [6] 110% | [7] 91.7% | [8] 93.6%

CC(C)CC(=NNC(=O)c1ccncc1)c1cc(Cl)ccc1O
active: [1] 80.1% | [2] 72.5% | [3] 65.2% | [4] 78.7% | [5] 88.6% | [6] 101% | [7] 92.5% | [8] 85.7%

COC(=O)c1c(NC(=O)c2cccc([N+](=O)[O-])c2)sc(C(N)=O)c1C
active: [2] 55.9% | [4] 47.2% | [5] 46.9% | [6] 84.6% | [7] 80.5% | [8] 69.2%
inactive: [1] 23.4% | [3] 18.9%

COc1ccc(C=C2CS(=O)(=O)CC(=Cc3ccc(OC)cc3)C2=O)cc1
active: [2] 46.8% | [4] 55.9% | [5] 43.9% | [6] 83% | [7] 83.7% | [8] 80.1%
inactive: [1] 29.7% | [3] -73.9%

CC(=NNC(=S)Nc1cccc(C)c1)c1ccccn1
active: [1] 65.8% | [2] 67.1% | [4] 66.7% | [5] 85.1% | [6] 99.3% | [7] 92.4% | [8] 68.8%
inactive: [3] 1.68%

Cc1ccc(S(=O)(=O)/N=C2\C=C(Nc3ccc(O)cc3)C(=O)c3ccccc32)cc1
active: [1] 91.8% | [2] 83.1% | [3] 71.1% | [4] 86.3% | [5] 90.3% | [6] 106% | [7] 94.6% | [8] 96%

CCOc1ccc(-n2c(-c3ccc(OC)cc3)c[n+]3c2CCCCC3)cc1
inactive: [3] 36.2%
active: [1] 46.6% | [2] 67.5% | [4] 63.9% | [5] 52.9% | [6] 109% | [7] 83.9% | [8] 90.3%
